# Only some compounds are listed: those with a hit (about 3.5% of all), similar ones and a draw of the others.
# mHTT CaM bind – mHTT-calmodulin interaction abrogation. 3.6% of 190,000 active. P42858. AlphaScreen His-mHTT/GST-CaM binding, luminescence. inhibition, % at 15 µM
# Pf apPOL inh – Pf-apPOL DNA polymerase inhibition; Recombinant Pf-apPOL, molecular beacon fluorescence, 1.5 h; inhibition, % at 10 µM; 0.25% of 210,000 active; AID 1794808
# Numbers stand for hits; – = inactive; · = no result given; ! = not confirmed by another sample. No stated cut-off is given here; in the data, active means inhibition above about 50%; inactive means the rest.
SMILES,mHTT CaM bind,Pf apPOL inh
COC(=O)c1ccccc1S(=O)(=O)N1CCC(c2noc(-c3ccccc3)n2)CC1,–,–
Cc1cccc(CNC(=O)c2c(C)noc2-c2ccccc2C)c1,–,–
COc1ccc(S(=O)(=O)Nc2cccc([N+](=O)[O-])c2)cc1OC,–,–
O=C(Nc1ccncc1)c1c(O)c2cccc3c2n(c1=O)CC3,–,–
CC(C)c1nc(N2CCCC2=O)sc1C(=O)N1CCN(c2ccccc2F)CC1,55.0,–
COc1cc(C2C(C#N)=C(N)OC(C)=C2C(C)=O)c([N+](=O)[O-])cc1OC (stereo unspecified),57.2,–
O=C(C1CC1)N1CCCC1c1nc2cc(-c3ccc(F)cc3F)ccc2o1 (stereo unspecified),–,–
COc1cc([N+](=O)[O-])cc(C=Nc2cc(C(C)(C)C)cc(Cl)c2O)c1O,–,–
COc1cc2c(cc1OC)C(C(=O)Nc1nc3ccccc3s1)C(c1cccs1)N(C)C2=O (stereo unspecified),–,–
O=C(Nc1ccc(Br)cc1)/C(=C1\Nc2ccc([N+](=O)[O-])cc2N1)[N+](=O)[O-],–,52
CCOc1ccc(C(=O)NC2(c3nc(CC)no3)CCCCC2)cc1OCC,–,–
CC1=CC2CC1C1C(=O)N(c3ccc(OC(F)(F)F)cc3)C(=O)C21 (stereo unspecified),·,–
Cc1cc(C)nc(Nc2nc(CC(=O)NCc3ccccn3)cs2)n1,–,–
COc1ccc(C2CC(=O)Oc3c(C(CCN4CCOCC4)c4ccc5c(c4)OCO5)c(OC)cc(OC)c32)cc1 (stereo unspecified),79,–
O=C(Oc1ccc2c(c1)OC(=Cc1ccco1)C2=O)c1ccc([N+](=O)[O-])cc1,–,–
O=C1C(=O)N(CCc2ccccc2)c2ccc(Cl)cc21,–,–
O=C(Nc1nc2c(s1)CCCC2)C1CC1,–,–
O=C1S/C(=C\c2ccccc2Cl)C(=O)N1c1ccc(O)cc1,74,–
CN(C)c1ccc(C(=O)N2CCC3(CC2)NC(=O)N(Cc2ccccc2Cl)C3=O)cc1,–,–
Cn1cccc1CN1CCC(c2nc(-c3ccccc3)no2)C1 (stereo unspecified),50,–
COc1ccc(S(=O)(=O)N2CCCc3cc(NC(=O)c4snnc4C)ccc32)cc1,–,–
O=C(O)c1ccc([N+](=O)[O-])c2c1NC(c1ccccc1)C1CC=CC21 (stereo unspecified),80!,–
O=[N+]([O-])c1ccc(C2Nc3c(I)cccc3C3C=CCC32)cc1 (stereo unspecified),–,–
CCOc1ccc(-n2c(SCc3ccccc3F)nc3c(c2=O)SCC3)cc1,–,–
CCOC(=O)N1CCC(NC(=O)Nc2cc(C)oc2C(F)(F)F)CC1,·,–
SMILES,mHTT CaM bind,Pf apPOL inh
Nc1ccc(NCc2cccnc2)c(C(=O)O)c1,–,–
O=C(COc1ccc([N+](=O)[O-])cc1)Nc1ccc(N2CCN(C(=O)c3ccccc3)CC2)cc1,–,–
Cc1c2nc3ccccc3c-2c2c(n1O)CC(C)(C)CC2=NO,–,–
CCOC(=O)C1Oc2ccccc2C(C(=O)OC)=C1C(=O)OC (stereo unspecified),–,–
O=C(Cc1ccccc1F)N1CCc2[nH]cnc2C1c1ccccc1 (stereo unspecified),–,–
COc1ccccc1C(=O)N1CCN(c2ccc([N+](=O)[O-])c(N3CCCCC3)c2)CC1,52.8,–
Cn1nc(C(=O)NCc2ccc(F)cc2)c2c1CCN(C(=O)C1CCCC1)C2,77,–
CCOc1ccccc1C(=O)N1CCC2(CC1)Nc1ccccc1-n1cccc12,–,–
Cc1cc(C(C)(C)C)ccc1OCCCCn1ccnc1,–,–
CCOc1cc(/C=C2\C(=O)NN(c3ccc(Br)cc3)C2=O)cc(Cl)c1O,–,–
COCCCNC(=O)c1cnn2c(C)c(Cc3ccccc3C)c(C)nc12,–,–
O=C(NCc1cccc(Cl)c1)C1CCN(c2cnn(Cc3ccccc3)c(=O)c2)CC1,–,–
COc1ccc2[nH]cc(CCN3CC(C(=O)Nc4ccc(Cl)cc4)CC3=O)c2c1 (stereo unspecified),–,–
COc1cc(C=C2SC(=S)N(c3cccc(O)c3)C2=O)ccc1O,80.9,–
C=CCOc1ccccc1CN1CCOCC1,–,–
O=C(Cc1csc(NC(=O)c2ccsc2)n1)Nc1cccnc1,–,–
Cc1ccc(C2=C(c3ccccc3)C(=O)C(c3ccccc3)=C2c2ccc(Cl)cc2)cc1,·,–
O=C(NCC(=O)N1CCN(c2ncccn2)CC1)c1ccc(=O)[nH]c1,–,–
COc1ccc(N2CC(C(=O)Nc3cccc(OC)c3)CC2=O)cc1 (stereo unspecified),–,–
O=S(=O)(Nc1ccccc1F)c1ccc2nc(-c3ccccc3)[nH]c2c1,–,–
CN1/C(=C\C(C[N+](=O)[O-])c2ccc3c(c2)OCO3)C(C)(C)c2ccccc21 (stereo unspecified),83.0,–
N#CC(C#N)=CC=C(Sc1ncc(C(F)(F)F)cc1Cl)c1ccc(Cl)cc1,·,–
COc1ccc(N2CCN(CC(O)c3cc(C)ccc3C)CC2)cc1 (stereo unspecified),–,–
CC1CCN(CC(=O)N2N=C(c3ccc(F)cc3)CC2c2cccn2C)CC1 (stereo unspecified),52,–
CCN1C(=O)/C(=C\c2nc3ccccc3c(=O)n2-c2ccccc2C)c2ccccc21,63.0,–
SMILES,mHTT CaM bind,Pf apPOL inh
Cc1nc(CC(=O)NC2CCc3[nH]c4c(Cl)cccc4c3C2)c(C)s1 (stereo unspecified),95,–
COc1ccc(-c2nc3cc(C)ccn3c2NC(=O)C2CCCC2)cc1,–,–
O=C(Nc1ccc([N+](=O)[O-])cc1)C1C(c2ccccc2)C1(Cl)Cl (stereo unspecified),94.1,–
COc1ccc(CNc2ccccc2)cc1C,–,–
COc1ccc(CNc2ccc(C)c(C)c2)c(OC)c1,58,–
O=C(Nc1nccs1)C(c1ccccc1)n1cccc1 (stereo unspecified),–,–
CC(=O)c1ccc(C#CCOC(=O)c2cccs2)s1,·,–
O=C(Nc1c2c(nn1-c1ccc([N+](=O)[O-])cc1)CSC2)c1ccco1,–,–
O=C(Nc1ccc(F)cc1Cl)C1CCCN(C(=O)c2cccc(C(F)(F)F)c2)C1 (stereo unspecified),–,–
COc1cc(O)c(C(CC(=O)N2CCCC2)c2ccc3c(c2)OCO3)c(OC)c1 (stereo unspecified),–,–
COc1ccc(C(=O)N2CCCC(c3ccnc(Nc4cccc(F)c4)n3)C2)c(OC)c1 (stereo unspecified),–,–
Cc1cccc(CNC(=O)c2nn(C)c3c2CN(C(=O)C2CCC2)CC3)c1,–,–
COc1ccc(OC)c(N2C(=O)CC(Sc3nc4ccccc4s3)C2=O)c1 (stereo unspecified),51.0!,–
Cc1cc(C)c(S(=O)(=O)N2CCC(n3cnc4ccccc4c3=O)CC2)cc1C,–,–
CN(C)CCNC(=O)CC12CC3CC(C1)CC(c1ccccc1)(C3)C2,64.4,–
Cc1c2c(n(Cc3c(F)cccc3F)c1C(=O)NCc1ccccn1)CCCC2,–,–
CCOc1ccc(C(=O)NCCn2c(C)cc3ccccc32)cc1OCC,–,–
Cc1ccc(C)c(NC(=O)CN2CCC3(CC2)N=C(c2ccc(F)cc2)C(=O)N3)c1,51,–
c1csc(CN2CCN(c3ncnc4c3CCC4)CC2)c1,–,–
CCCCOc1ccc(C(=O)Nc2ccc(NC(=O)CCC)cc2)cc1,–,98.6
O=C1CC(c2cccs2)CC2=C1C(c1ccc(F)cc1)Nc1ccccc1N2 (stereo unspecified),–,–
CC(C)CCNC(=O)c1ccc(Cn2nnc3ccccc3c2=O)cc1,–,–
c1ccc(-n2cnnc2C2CCCN(Cc3ccccn3)C2)cc1 (stereo unspecified),87,–
CCN(CC)C(=O)CN1C(=O)C(=O)c2ccccc21,–,–

# Source: PubChem
